The values below come from PubChem BioAssay AID488838 (National Center for Advancing Translational Sciences (NCATS), 2010).

Inconclusive results are not listed. Values without a mark were called inactive. Activity calls are given as the source filed them. The call rests on the fitted dose curve; in most records, active means well fitted inhibition curve with a large enough effect; inconclusive means small, poorly fitted or top-dose-only effect; inactive means flat fitted curve, though single readings scatter.

Sequence of Luciferin 4-monooxygenase (Photinus pyralis) (P08659 whole entry, looked up, canonical isoform): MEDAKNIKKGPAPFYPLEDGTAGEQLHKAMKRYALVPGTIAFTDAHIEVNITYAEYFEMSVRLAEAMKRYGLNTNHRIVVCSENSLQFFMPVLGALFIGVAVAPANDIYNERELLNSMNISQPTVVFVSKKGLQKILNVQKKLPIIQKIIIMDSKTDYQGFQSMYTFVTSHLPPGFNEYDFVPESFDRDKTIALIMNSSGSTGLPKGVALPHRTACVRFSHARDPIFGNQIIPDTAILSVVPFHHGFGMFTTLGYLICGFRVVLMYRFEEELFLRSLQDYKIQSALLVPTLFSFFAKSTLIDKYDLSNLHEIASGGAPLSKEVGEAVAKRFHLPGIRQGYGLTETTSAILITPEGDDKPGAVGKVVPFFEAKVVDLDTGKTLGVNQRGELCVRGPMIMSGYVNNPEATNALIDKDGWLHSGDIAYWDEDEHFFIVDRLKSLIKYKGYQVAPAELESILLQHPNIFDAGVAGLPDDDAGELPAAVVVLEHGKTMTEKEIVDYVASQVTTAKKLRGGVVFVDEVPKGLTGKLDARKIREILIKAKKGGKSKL

The target of this assay is Luciferin 4-monooxygenase (Photinus pyralis) (UniProt P08659). Put plainly: Counterscreen Assay for Enhancers of SMN2 Splice Variant Expression: Interaction with Luciferase Reporter for Further Probe SAR. The following applies: purified firefly luciferase, luminescence, 5 min; series mostly up to 57.5 µM; activity change, negative = inhibition: at the top concentration. The source says:
NIH Chemical Genomics Center [NCGC] NIH Molecular Libraries Probe Production centers Network [MLPCN] MLPCN Grant: R03 MH084179-01 Assay Submitter (PI): Elliot Androphy NCGC Assay Overview: Spinal muscular atrophy (SMA) is caused by insufficient levels of the survival motor neuron protein SMN. The SMN locus on chromosome 5q13 contains two inverted copies of SMN called SMN1 and SMN2 which are 99% identical at the amino acid level. SMN1 is a fully functional protein and SMN2 skips exon 7 90% of the time. Skipping of exon 7 produces non-functional protein product. 10% of the SMN2 protein includes exon 7 and is fully functional. In the SMA disease state, mutations in the SMN1 locus are the cause of the disease state. Because only 10% of SMN2 is of the fully functional form, it is not sufficient to overcome the deficiency produced by the loss of the SMN1 product. A therapy that either increases the amount of SMN2 product made increases the inclusion of exon 7 has been proposed for the treatment of SMA. We have designed an assay to identify small molecules that can increase the amount of functional SMN2 product by appending a luciferase reporter gene after the native SMN2 gene, such that inclusion of exon 7 in the expressed product places the luciferase sequence in frame, thus generating functional luciferase enzyme. One potential source of false positives in the primary screening assay is stabilization of the reporter luciferase via direct binding. This assay attempts to identify such compounds by screening directly for luciferase activity in the absence of the cellular system.
NCGC Assay Protocol Summary: The primary screen utilizes a luciferase reporter gene assay, combining the promoter and splicing based cassettes in tandem with the major portion of the native SMN1 cDNA, and then transfected into HEK293 cells. Compounds that modulate luciferase signal presumably modulate expression of […]. In this assay, we utilize purified firefly luciferase in lieu of a cellular reporter to identify compounds interacting directly with luciferase in the primary screen. Sequence, Parameter, Value, Description (1) Reagent, 2.5 uL, Enzyme in buffer (note A) (2) Compound, 23 nL, From stock solutions (3) Time, 5 minutes, Room temp (4) Reagent#2.5 ul, Luciferase detection reagent (note B) (5) Detector, 1 sec integrate, Luminescent read on Viewlux (note C) Sigma enzyme (1 mg) considered to be MW 61,000 diluted in 357 ul assay buffer to 50 uM stock. A - Enzyme and buffer consists of 50 mM Tris-acetate pH 7.6, 10 mM Mg acetate 0.05% BSA, 0.01% Tween and 5 nM firefly luciferase B - Detection reagent = britelite plus diluted 1:10 in PBS C - Viewlux settings were 1 second integration medium sensitivity Keywords: Spinal muscular atrophy, SMA, SMN2, high throughput screening, MLSMR, MLPCN, NIH Roadmap, qHTS and NCGC
Background: A counterscreen serves to expose hits that act by an unwanted route or on another target.
With `CCOC(=O)C1CCN(c2nc(-c3ccc(Br)cc3)cs2)CC1`, the “activity change, negative = inhibition” value was -28.1%.

For `CC(=O)NC1CCN(c2nc(-c3ccc(Br)cc3)cs2)CC1`, the “activity change, negative = inhibition” value is -15.6%.

In the case of `NC(=O)C1CCN(c2nccc(-c3ccc4c(c3)OCCCO4)n2)CC1`, the “activity change, negative = inhibition” value is -29.5%.

On to `NC(=O)C1CCN(c2nc(-c3ccc4c(c3)OCCCO4)cs2)CC1`, for which the Potency was 0.897 µM (active).

As for `COc1ccc(-c2csc(N3CCC(C(N)=O)CC3)n2)cc1OC`, the “activity change, negative = inhibition” value is -25.8%.

In the case of `Nc1nc(N)c2c(OCC3CCN(Cc4ccccc4F)CC3)cccc2n1`, the “activity change, negative = inhibition” value is -16.4%.

As for `CC(C)(C)OC(=O)NC1CCN(c2nc(-c3ccc(Br)cc3)cs2)CC1`, the “activity change, negative = inhibition” value is -14.5%.

`NC(=O)C1CCN(c2nc(-c3ccccc3Cl)cs2)CC1`: the “activity change, negative = inhibition” value is -28.1%.

As to `CC(=O)C1CCN(c2ncc(-c3cccc(N(C)C)c3)s2)CC1`, the Potency was 5.05 µM (active).

Turning to `CS(=O)(=O)c1ccc(-c2csc(N3CCC(C(N)=O)CC3)n2)cc1`, the “activity change, negative = inhibition” value was -17.5%.

With `c1c[nH]c(C2CCN(c3ncc(-c4ccc5c(c4)OCCCO5)s3)CC2)n1`, the Potency is 10.1 µM (active).

`O=C(c1ccccc1)N1CCN(c2nc(-c3ccc(Br)cc3)cs2)CC1`: the “activity change, negative = inhibition” value is -22.2%.

On to `CC(=O)Nc1ccc(-c2csc(N3CCC(C(N)=O)CC3)n2)cc1`, for which the “activity change, negative = inhibition” value is -14%.

For `NC(=O)C1CCN(c2ncc(-c3ccc4c(c3)OCCO4)s2)CC1`, the Potency was 5.05 µM (active).

As for `COc1cc(-c2csc(N3CCC(C(N)=O)CC3)n2)cc(OC)c1OC`, the “activity change, negative = inhibition” value was -11.5%.

As for `N#Cc1ccccc1-c1csc(N2CCC(C(N)=O)CC2)n1`, the “activity change, negative = inhibition” value was -25.4%.

`NC(=O)C1CCN(c2nc(-c3cccc(Br)c3)cs2)CC1`: the Potency is 31.8 µM (active).

Turning to `CN(C)c1cccc(-c2cnc(N3CCC(C(N)=O)CC3)s2)c1`, the Potency is 0.635 µM (active).

As to `NC(=O)C1CCN(c2ncc(-c3ccc(Cl)cc3)s2)CC1`, the Potency is 10.1 µM (active).

As for `NC(=O)C1CCN(c2nccc(-c3ccc(Br)cc3)n2)CC1`, the Potency is 25.3 µM (active).

Regarding `NC1CCN(c2nc(-c3ccc(Br)cc3)cs2)CC1`, the Potency was 2.01 µM (active).

`CCOC(=O)C1CCN(c2ncc(-c3ccc4c(c3)OCCCO4)s2)CC1`: the Potency is 8 µM (active).
